Data on 40 compounds can be found in PubChem BioAssay AID686915 (National Center for Advancing Translational Sciences (NCATS), 2013).

Where “and” joins values, the source holds several entries; their conditions need not be identical. Identical values can stand only once. Inconclusive results are not listed. Where a call stands in place of a potency, no number is given. Calls of active or inactive are those of the source. Calls come from the whole dose curve; as a rule, active = well fitted inhibition curve with a large enough effect; inconclusive = small, poorly fitted or top-dose-only effect; inactive = no such curve, though single readings can be large or run the other way.

This experiment is described as follows: qHTS screen for inhibitors of ELG1-dependent DNA repair in human embryonic kidney (HEK293T) cells expressing luciferase-tagged ELG1: MMS Stimulated Assay for probe SAR. The conditions noted are these: HEK293T ELG1-luciferase reporter, 16 h; series mostly up to 46.1 µM. The source says: Cancer cells divide rapidly compared to normal cells in the body. During cell division, cancer cells need to duplicate their genome by DNA replication. The failure of genome duplication leads to cancer cells' death. Therefore, inhibitors of DNA replication could specifically kill cancer cells. Based on this concept, many chemotherapeutic agents were developed and have been used to treat cancer patients. However, there are a limited number of agents available in the clinical setting, and some of those that do exist have low efficacy and severe side effects. Therefore, if we can find the compounds that effectively block DNA replication either by directly damaging DNA or by inhibiting other cellular mechanisms, the options for cancer treatment will be broadened. With this in mind, we developed a quantitative high-throughput ELG1-luciferase reporter gene assay. Small molecules that specifically block ELG1 function in response to DNA damage can be identified by monitoring the suppression of luciferase activity. Since ELG1 defines a pathway for repairing DNA damage, agents blocking ELG1 function can be used to sensitize cancer cells to chemotherapeutic agents whose mechanism of action involves the induction of DNA damage. NIH Molecular Libraries Probe Production Network [MLPCN] NIH Chemical Genomics Center [NCGC] MLPCN Grant: R03 MH092164 Assay Provider: Kyungjae Myung, NHGRI, NIH
ELG1-luc HEK293T cells will be seeded in 1536-well plates at a density of 2,000 cells / well. Approximately 5 hours after plating, compounds will be added to the plate by pin tool transfer and MMS will be added by FRD dispenser (final concentration of MMS = 10 µM). 16 hours following the addition of the compounds, luciferase activity will be measured using Amplight reagent.
In the case of `Fc1cc(Nc2nc(-c3ccncc3)nc3ccccc23)ccc1-c1cn[nH]c1`, the Potency result was “inactive”. As for `Fc1cc(Nc2nc(-c3ccncc3)nc3ccccc23)ccc1-c1cc(F)c(F)c(F)c1`, the entry is “inactive”; as for `Fc1ccc(-c2ccc(Nc3nc(-c4ccncc4)nc4ccccc34)cc2F)c(Cl)c1`, 11.8 µM (active); as for `Cc1nc2ccc(Nc3nc(-c4ccncc4)nc4ccccc34)cc2s1`, “inactive”. Regarding `Fc1cc(Nc2nc(-c3ccncc3)nc3ccccc23)ccc1N1CCNCC1`, the Potency result was “inactive”.

For `Nc1cc(-c2nc(Nc3ccc(F)c(F)c3)c3ccccc3n2)ccn1`, the Potency result was “inactive”. Take `N#Cc1cc(-c2nc(Nc3ccc(F)c(F)c3)c3ccccc3n2)ccn1`: the Potency result was “inactive”.

Take `Fc1cc(Nc2nc(-c3ccncc3)nc3ccccc23)ccc1C(F)(F)F`: the Potency was 8.33 µM (active) and 13.2 µM (active). As for `CSc1ccccc1-c1ccc(Nc2nc(-c3ccncc3)nc3ccccc23)cc1F`, the figure is 18.7 µM (active); as for `Fc1ccc(Nc2nc(-c3ccnc(C(F)(F)F)c3)nc3ccccc23)cc1F`, 18.7 µM (active); as for `Cc1cc(-c2nc(Nc3ccc(F)c(F)c3)c3ccccc3n2)cc(C)n1`, “inactive”. As for `COc1cc(Nc2nc(-c3ccncc3)nc3ccccc23)ccc1F`, the figure is 23.5 µM (active) and 20.9 µM (active); as for `Fc1cc(Nc2nc(-c3ccncc3)nc3ccccc23)ccc1-c1cncnc1`, “inactive”.

Regarding `CN1CCN(c2cc(-c3nc(Nc4ccc(F)c(F)c4)c4ccccc4n3)ccn2)CC1`, the Potency is 23.5 µM (active). To `Fc1cc(Nc2nc(-c3ccncc3)nc3ccccc23)ccc1-c1cccc(OC(F)F)c1` belongs “inactive”; to `COc1ccc(Nc2nc(-c3ccncc3)nc3ccccc23)cc1F`, “inactive”. To `Fc1ccc(-c2nc(-c3ccncc3)nc3ccccc23)cc1F` belongs “inactive”. To `Fc1cc(Nc2nc(-c3ccncc3)nc3ccccc23)ccc1-c1cccc(C(F)(F)F)c1` belongs 18.7 µM (active); to `Cc1noc(C)c1-c1ccc(Nc2nc(-c3ccncc3)nc3ccccc23)cc1F`, 18.7 µM (active); to `Cc1ccc(Nc2nc(-c3ccncc3)nc3ccccc23)cc1F`, “inactive”. As for `Cc1cnccc1-c1nc(Nc2ccc(F)c(F)c2)c2ccccc2n1`, the Potency entry was “inactive”. With `Fc1cccc(-c2ccc(Nc3nc(-c4ccncc4)nc4ccccc34)cc2F)c1`, the Potency result was “inactive”. To `Fc1cc(Nc2nc(-c3ccncc3)nc3ccccc23)ccc1-c1ccc(F)c(F)c1F` belongs “inactive”; to `N#Cc1cnccc1-c1nc(Nc2ccc(F)c(F)c2)c2ccccc2n1`, 5.26 µM (active); to `COc1ccc(-c2ccc(Nc3nc(-c4ccncc4)nc4ccccc34)cc2F)cc1F`, “inactive”. To `Fc1cc(Nc2nc(-c3ccncc3)nc3ccccc23)ccc1-c1ccncc1` belongs “inactive”; to `CCOC(=O)c1ccc2c(c1)c(C(C)=O)c(C)n2-c1ccc(OC)cc1`, “inactive”; to `Fc1ccccc1-c1ccc(Nc2nc(-c3ccncc3)nc3ccccc23)cc1F`, 16.6 µM (active). To `COc1cc(Nc2nc(-c3ccncc3)nc3ccccc23)ccc1N1CCN(C)CC1` belongs “inactive”; to `Fc1ccc(Nc2nc(-c3ccnc(N4CCCCC4)c3)nc3ccccc23)cc1F`, “inactive”. In the case of `Fc1cc(Nc2nc(-c3ccncc3)nc3ccccc23)ccc1-c1ccc2[nH]ncc2c1`, the Potency result is “inactive”. To `Fc1cc(Nc2nc(-c3ccncc3)nc3ccccc23)ccc1-n1cncn1` belongs “inactive”; to `COc1cnccc1-c1nc(Nc2ccc(F)c(F)c2)c2ccccc2n1`, 13.2 µM (active); to `Cc1cc(-c2nc(Nc3ccc(F)c(F)c3)c3ccccc3n2)ccn1`, “inactive”. With `COc1nccc(-c2nc(Nc3ccc(F)c(F)c3)c3ccccc3n2)c1Cl`, the Potency result is “inactive”.

`Fc1cc(-c2nc(Nc3ccc(F)c(F)c3)c3ccccc3n2)ccn1`: the Potency result is “inactive”. As for `COc1cc(-c2nc(Nc3ccc(F)c(F)c3)c3ccccc3n2)ccn1`, the entry is “inactive”; as for `O=c1cc(-c2nc(Nc3ccc(F)c(F)c3)c3ccccc3n2)cc[nH]1`, “inactive”. To `Fc1cc(Nc2nc(-c3ccncc3)nc3ccccc23)ccc1-c1ccnc(C(F)(F)F)c1` belongs “inactive”; to `COc1cc(Nc2nc(-c3ccncc3)nc3ccccc23)ccc1NS(C)(=O)=O`, “inactive”.
